Screens deposited in PubChem by Broad Institute.
The sample as a whole holds a higher share of hits than the screen did.
Tgondii IFNg: T. gondii growth inhibition under IFN-gamma | 3.8% of 69,000 active | activity change, negative = inhibition, % (no concentration beside the values) | AID 1259416 | Toxoplasma gondii growth in IFN-gamma-treated host cells; active compounds read low; in the data active means activity change below about -70%, passing the limit was not always enough;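 further: host cells are HeLa cells infected with Toxoplasma gondii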
* marks the source's active call; other numbers are inactive results; ! = a repeat was not active.

Screening O=C(NCc1ccccc1Cl)c1cc2cccnc2n(Cc2ccccc2)c1=O returned Tgondii IFNg -3.4.
O=C(NCc1ccc(Cl)cc1)c1cc2cccnc2n(Cc2ccccc2)c1=O was read as Tgondii IFNg -66.3.
Screening O=C(c1ccco1)N1CC2CC(C1)N(CCO)C2 (centres undefined) returned Tgondii IFNg 14.5.
`Cc1oc(-c2ccccc2)nc1CN1C(=O)CN=C(c2ccc(F)cc2)c2c1sc(C)c2C` gave Tgondii IFNg -40.1.
`CC12CC[C@H]3[C@@H](CCC4(O)C[C@H](O)CCC34/C=N/NC(=O)Cc3ccccc3)C1(O)CCC2C1=CC(=O)OC1` (some centres undefined) gave Tgondii IFNg -9.6.
For Fc1cnc(N2CCN(CC3CC3)c3ncccc3C2)nc1 the results were Tgondii IFNg inactive.
CCCCNC(=O)c1cc2cccnc2n(Cc2ccccc2)c1=O was read as Tgondii IFNg -6.1.
O=C(Nc1cccc(Cl)c1)OC1CN2CCC1CC2 (centres undefined) was read as Tgondii IFNg -78.0*.
Screening Cc1ccc(N2CCO[C@@H]3CN(CCO)CC[C@H]3C2)nn1 returned Tgondii IFNg -1.2.
Screening O=C(c1ccco1)N1C2CCC1CNC2 returned Tgondii IFNg 40.2.
For COc1ccccc1CNC(=O)c1cc2cccnc2n(Cc2ccc(F)cc2)c1=O the results were Tgondii IFNg 92.4.
Screening CC(O)CN1C[C@H]2CCC[C@@H](CNc3ncccn3)[C@@H]2C1 (some centres undefined) returned Tgondii IFNg 14.3.
`CC(=O)[O][Hg][c]1ccccc1` gave Tgondii IFNg -72.3*.
O=C(NCc1cccc(Cl)c1)c1c(O)c2cccnc2n(Cc2ccccc2)c1=O was read as Tgondii IFNg -107.0*.
For Cc1ccc2c(n1)N(CCn1cccn1)CCN(c1ccccn1)C2 the results were Tgondii IFNg 51.9.
Screening O=C(N[C@H]1CN2CCC1CC2)c1ccc(Cl)cc1 returned Tgondii IFNg -23.3.
O=C1CC[C@@]2(O)[C@H]3Cc4ccc(O)c5c4[C@@]2(CCN3CC2CC2)[C@H]1O5 was read as Tgondii IFNg -8.3.
C/C1=C/C[C@@H](/C(C)=C/c2csc(C)n2)OC(=O)C[C@H](O)C(C)(C)C(=O)[C@H](C)[C@@H](O)[C@@H](C)CCC1 was read as Tgondii IFNg -60.1.
`C[C@H]1OC(O[C@H]2[C@@H](O)CC(O[C@H]3[C@@H](O)C[C@H](O[C@H]4CC[C@]5(C)C6CC[C@]7(C)[C@@H](C8=CC(=O)OC8)[C@@H](O)C[C@]7(O)[C@@H]6CC[C@@H]5C4)O[C@@H]3C)O[C@@H]2C)C[C@H](O)C1O` (some centres undefined) gave Tgondii IFNg -73.4*.
For CCCCOC(=O)c1ccc(NC(=O)c2cc3cccnc3n(Cc3ccccc3)c2=O)cc1 the results were Tgondii IFNg -41.7.
`CN1CCC2(CCCN(CC3CCOC3)C2)C1=O` (centres undefined) gave Tgondii IFNg -24.1.
Screening CN1C(=O)COc2c(C(=O)NC3CN4CCC3CC4)cc(Cl)cc21 (centres undefined) returned Tgondii IFNg 10.1.
Screening CN1CCC[C@@H]2[C@H]1[C@@H](c1ccc(F)cc1)CN2C(=O)Cc1ccc(F)cc1 returned Tgondii IFNg -0.8.
`C[C@]1(O)CC[C@H]2[C@@H]3CCC4=CC(=O)CC[C@]4(C)[C@@]3(F)[C@@H](O)C[C@@]21C` gave Tgondii IFNg 12.1.
For COc1ccc(CNC(=O)c2cc3cccnc3n(Cc3ccc(Cl)cc3)c2=O)cc1 the results were Tgondii IFNg -113.5*.
Screening CCc1cc2c(cc1-c1csc(-c3snnc3C)n1)C(C)(C)CCC2(C)C returned Tgondii IFNg -14.7.
For COCCN1CCOC2CCN(C(=O)Cc3cccnc3)CCC21 (centres undefined) the results were Tgondii IFNg 7.6.
For Cc1ccc(NC(=O)c2cc3cccnc3n(Cc3ccccc3)c2=O)cc1Cl the results were Tgondii IFNg 160.1.
`O=C1/C(=C/c2ccccc2)C[C@@]2(O)C3Cc4ccc(O)c5c4[C@@]2(CCN3CC2CC2)[C@H]1O5` gave Tgondii IFNg -76.1*!.
For CC(C)CNC(=O)c1cc2cccnc2n(Cc2ccccc2)c1=O the results were Tgondii IFNg -94.5*.
Screening Cc1ccc(N2CCC3(CC2)COCCN3CCN(C)C)nn1 returned Tgondii IFNg 22.7.
Cc1ccc(C)c(NC(=O)c2c(O)c3cccnc3n(Cc3ccccc3)c2=O)c1 was read as Tgondii IFNg 78.7.
O=C(NCCC1=CCCCC1)c1cc2cccnc2n(Cc2ccccc2)c1=O was read as Tgondii IFNg -44.1.
Screening Fc1cnc(N2CCC3(CC2)CNCc2ccccc23)nc1 returned Tgondii IFNg -84.2*.
`COc1ccccc1CC(C)N(C)C(=O)Cc1csc(C)n1` (centres undefined) gave Tgondii IFNg -10.0.
`C[C@]12CCC(=O)C=C1CCC1C2CC[C@@]2(C)C1CC[C@H]2O` (some centres undefined) gave Tgondii IFNg 11.0.
Screening C[C@]12CC[C@H](O)C[C@H]1CC[C@@H]1[C@@H]2CC[C@]2(C)[C@@](O)(c3ccoc3)CC[C@]12O returned Tgondii IFNg -2.5.
For CN(C)c1ncc2c(n1)C1(CCN(Cc3cccnc3)C1)COC2 (centres undefined) the results were Tgondii IFNg 2.8.
COc1ccccc1NC(=O)c1c(O)c2cccnc2n(Cc2ccccc2)c1=O was read as Tgondii IFNg 47.0.
Screening Cc1ccc(NC(=O)c2cc3cccnc3n(Cc3ccc(F)cc3)c2=O)c(C)c1 returned Tgondii IFNg -8.9.
Cc1c2ccncc2c(C)c2c1[nH]c1ccccc12 was read as Tgondii IFNg -80.4*.
